According to the supplement of paper PMC11732987, “Enantioselective OTUD7B fragment discovery through chemoproteomics screening and high-throughput optimisation” (Communications Chemistry, 2025):
Values without a mark were called inactive.

Experiments:
Experiment in all cases: log2 ratio of Biotin-Ahx-Ub-VS probe labelling (fragment/DMSO); higher = less target engagement (more negative = stronger competition), active = hit call of the paper (q ≤ 0.05, log2 ratio ≤ -1)
Details in all cases: compound concentration: 200 uM; treatment time: 3 h
[1] = biological target: T1, ALG13 (UniProt Q9NP73)
T1 sequence (whole entry): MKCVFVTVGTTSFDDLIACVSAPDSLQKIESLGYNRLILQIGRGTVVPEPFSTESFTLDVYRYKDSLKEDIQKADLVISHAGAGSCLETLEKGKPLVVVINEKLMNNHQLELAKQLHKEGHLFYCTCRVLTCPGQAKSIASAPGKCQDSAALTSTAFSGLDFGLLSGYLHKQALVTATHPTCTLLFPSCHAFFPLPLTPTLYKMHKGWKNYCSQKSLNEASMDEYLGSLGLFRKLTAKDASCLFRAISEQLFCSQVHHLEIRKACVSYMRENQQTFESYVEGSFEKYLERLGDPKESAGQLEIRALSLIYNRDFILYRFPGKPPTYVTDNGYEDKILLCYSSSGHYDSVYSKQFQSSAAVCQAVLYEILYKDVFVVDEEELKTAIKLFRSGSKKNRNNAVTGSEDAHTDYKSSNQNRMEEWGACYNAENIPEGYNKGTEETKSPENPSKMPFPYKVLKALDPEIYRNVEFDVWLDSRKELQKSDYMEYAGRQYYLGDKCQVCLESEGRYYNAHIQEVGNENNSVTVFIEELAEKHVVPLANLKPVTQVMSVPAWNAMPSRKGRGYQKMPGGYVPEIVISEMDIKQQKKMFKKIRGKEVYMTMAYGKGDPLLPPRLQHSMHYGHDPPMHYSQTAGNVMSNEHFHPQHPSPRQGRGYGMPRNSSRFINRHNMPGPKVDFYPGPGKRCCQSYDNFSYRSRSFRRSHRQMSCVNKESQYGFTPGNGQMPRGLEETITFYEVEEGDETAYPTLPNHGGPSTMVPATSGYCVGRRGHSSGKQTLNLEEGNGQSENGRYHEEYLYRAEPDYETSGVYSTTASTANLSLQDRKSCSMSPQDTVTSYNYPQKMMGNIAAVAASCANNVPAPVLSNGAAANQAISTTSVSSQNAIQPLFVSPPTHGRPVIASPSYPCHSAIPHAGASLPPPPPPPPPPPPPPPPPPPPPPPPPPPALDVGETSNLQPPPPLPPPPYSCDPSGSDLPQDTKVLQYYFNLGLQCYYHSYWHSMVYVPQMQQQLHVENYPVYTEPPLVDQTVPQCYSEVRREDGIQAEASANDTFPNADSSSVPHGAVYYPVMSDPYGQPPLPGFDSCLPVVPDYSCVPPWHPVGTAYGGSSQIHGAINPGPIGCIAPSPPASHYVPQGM
Procedure, shortened: (§1)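 Fragment (200 µM) or vehicle was incubated for 3 h with triplicate HEK293T lysate samples of 495 µg, which were then treated with Biotin-Ahx-Ub-VS at 0.5 µM final for 1 h. Labelled DUBs were enriched on NeutrAvidin, digested with LysC and trypsin, and analysed by diaPASEF LC-MS/MS. Values are average log2 fragment/vehicle ratios from an unpaired t-test on global-median-normalised Spectronaut label-free quantities, using proteins with ≥2 unique peptides.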

[2] = biological target: ATXN3 (UniProt P54252)
Chain of ATXN3 (P54252 whole entry): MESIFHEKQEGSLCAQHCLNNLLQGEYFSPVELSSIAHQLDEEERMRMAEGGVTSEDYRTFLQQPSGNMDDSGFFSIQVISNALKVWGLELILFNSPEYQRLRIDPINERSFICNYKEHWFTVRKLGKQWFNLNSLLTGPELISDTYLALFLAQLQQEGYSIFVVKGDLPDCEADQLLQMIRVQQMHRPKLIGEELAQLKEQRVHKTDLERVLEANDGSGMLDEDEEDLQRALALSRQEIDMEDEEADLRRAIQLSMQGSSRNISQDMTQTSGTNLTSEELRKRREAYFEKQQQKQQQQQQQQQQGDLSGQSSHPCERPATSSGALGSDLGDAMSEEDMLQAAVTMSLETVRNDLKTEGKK
Procedure, shortened: as §1

[3] = biological target: T2, BAP1 (UniProt Q92560)
T2 sequence (whole entry): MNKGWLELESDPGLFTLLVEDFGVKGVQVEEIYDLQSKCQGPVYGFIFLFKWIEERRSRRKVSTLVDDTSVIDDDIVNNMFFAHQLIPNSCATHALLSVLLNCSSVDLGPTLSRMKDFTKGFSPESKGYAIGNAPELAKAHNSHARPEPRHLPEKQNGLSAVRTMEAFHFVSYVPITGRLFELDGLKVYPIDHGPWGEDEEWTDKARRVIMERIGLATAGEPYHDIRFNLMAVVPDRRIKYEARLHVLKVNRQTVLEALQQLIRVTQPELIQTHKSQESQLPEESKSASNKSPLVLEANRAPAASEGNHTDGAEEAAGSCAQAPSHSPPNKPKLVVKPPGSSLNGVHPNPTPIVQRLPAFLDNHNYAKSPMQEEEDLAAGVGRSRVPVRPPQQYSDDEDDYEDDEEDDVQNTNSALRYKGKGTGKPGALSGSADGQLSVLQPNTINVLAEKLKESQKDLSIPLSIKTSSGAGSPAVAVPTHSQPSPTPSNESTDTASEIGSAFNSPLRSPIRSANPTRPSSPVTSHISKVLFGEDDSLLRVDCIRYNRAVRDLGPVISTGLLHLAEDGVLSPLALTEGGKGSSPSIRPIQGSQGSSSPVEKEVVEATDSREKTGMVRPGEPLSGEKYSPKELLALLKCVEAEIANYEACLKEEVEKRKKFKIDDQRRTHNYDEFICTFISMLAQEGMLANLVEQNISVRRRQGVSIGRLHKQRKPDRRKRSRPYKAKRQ
Procedure, shortened: as §1

[4] = biological target: EIF3F (UniProt O00303)
Chain of EIF3F (O00303 whole entry): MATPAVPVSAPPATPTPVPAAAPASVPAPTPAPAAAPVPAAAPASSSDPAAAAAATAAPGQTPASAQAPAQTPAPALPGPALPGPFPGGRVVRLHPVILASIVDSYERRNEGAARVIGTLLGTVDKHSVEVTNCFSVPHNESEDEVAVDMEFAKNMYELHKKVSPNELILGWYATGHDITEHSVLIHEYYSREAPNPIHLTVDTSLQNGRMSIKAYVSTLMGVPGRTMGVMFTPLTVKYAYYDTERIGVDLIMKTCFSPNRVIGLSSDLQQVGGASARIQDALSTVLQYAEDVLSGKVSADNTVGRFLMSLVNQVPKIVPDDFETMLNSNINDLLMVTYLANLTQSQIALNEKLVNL
Procedure, shortened: as §1

[5] = biological target: EIF3H (UniProt O15372)
Chain of EIF3H (O15372 whole entry): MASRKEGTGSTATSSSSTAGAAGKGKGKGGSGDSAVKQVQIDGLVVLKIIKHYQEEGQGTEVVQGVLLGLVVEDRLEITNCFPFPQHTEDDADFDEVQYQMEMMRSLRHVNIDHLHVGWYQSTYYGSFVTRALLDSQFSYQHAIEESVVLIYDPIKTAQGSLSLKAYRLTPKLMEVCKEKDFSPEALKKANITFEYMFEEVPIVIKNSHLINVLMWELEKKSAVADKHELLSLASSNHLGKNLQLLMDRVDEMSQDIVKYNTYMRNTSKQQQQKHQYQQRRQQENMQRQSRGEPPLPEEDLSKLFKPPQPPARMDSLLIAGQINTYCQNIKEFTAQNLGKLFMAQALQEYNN
Procedure, shortened: as §1

[6] = biological target: T3, FAM105A (UniProt Q9NUU6)
T3 sequence (whole entry): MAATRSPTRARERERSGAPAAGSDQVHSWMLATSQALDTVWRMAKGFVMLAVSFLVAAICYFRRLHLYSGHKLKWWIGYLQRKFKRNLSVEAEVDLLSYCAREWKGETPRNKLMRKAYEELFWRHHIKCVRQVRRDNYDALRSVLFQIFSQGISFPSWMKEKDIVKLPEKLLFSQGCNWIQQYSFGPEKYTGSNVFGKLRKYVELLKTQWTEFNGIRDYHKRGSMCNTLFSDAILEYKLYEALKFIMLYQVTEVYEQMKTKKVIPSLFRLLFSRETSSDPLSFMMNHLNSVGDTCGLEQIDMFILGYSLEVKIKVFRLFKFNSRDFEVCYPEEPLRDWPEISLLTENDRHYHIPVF
Procedure, shortened: as §1

[7] = biological target: OTUB1 (UniProt Q96FW1)
Chain of OTUB1 (Q96FW1 whole entry): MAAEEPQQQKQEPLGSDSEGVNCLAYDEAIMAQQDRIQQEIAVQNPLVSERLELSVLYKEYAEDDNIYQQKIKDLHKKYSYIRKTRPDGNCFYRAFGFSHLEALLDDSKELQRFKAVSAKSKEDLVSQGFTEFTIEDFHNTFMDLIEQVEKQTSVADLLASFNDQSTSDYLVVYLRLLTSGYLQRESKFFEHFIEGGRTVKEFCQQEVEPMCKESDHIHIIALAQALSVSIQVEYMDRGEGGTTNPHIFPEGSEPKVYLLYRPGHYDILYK
Procedure, shortened: as §1

[8] = biological target: T4, OTUD4 (UniProt Q01804)
T4 sequence (whole entry): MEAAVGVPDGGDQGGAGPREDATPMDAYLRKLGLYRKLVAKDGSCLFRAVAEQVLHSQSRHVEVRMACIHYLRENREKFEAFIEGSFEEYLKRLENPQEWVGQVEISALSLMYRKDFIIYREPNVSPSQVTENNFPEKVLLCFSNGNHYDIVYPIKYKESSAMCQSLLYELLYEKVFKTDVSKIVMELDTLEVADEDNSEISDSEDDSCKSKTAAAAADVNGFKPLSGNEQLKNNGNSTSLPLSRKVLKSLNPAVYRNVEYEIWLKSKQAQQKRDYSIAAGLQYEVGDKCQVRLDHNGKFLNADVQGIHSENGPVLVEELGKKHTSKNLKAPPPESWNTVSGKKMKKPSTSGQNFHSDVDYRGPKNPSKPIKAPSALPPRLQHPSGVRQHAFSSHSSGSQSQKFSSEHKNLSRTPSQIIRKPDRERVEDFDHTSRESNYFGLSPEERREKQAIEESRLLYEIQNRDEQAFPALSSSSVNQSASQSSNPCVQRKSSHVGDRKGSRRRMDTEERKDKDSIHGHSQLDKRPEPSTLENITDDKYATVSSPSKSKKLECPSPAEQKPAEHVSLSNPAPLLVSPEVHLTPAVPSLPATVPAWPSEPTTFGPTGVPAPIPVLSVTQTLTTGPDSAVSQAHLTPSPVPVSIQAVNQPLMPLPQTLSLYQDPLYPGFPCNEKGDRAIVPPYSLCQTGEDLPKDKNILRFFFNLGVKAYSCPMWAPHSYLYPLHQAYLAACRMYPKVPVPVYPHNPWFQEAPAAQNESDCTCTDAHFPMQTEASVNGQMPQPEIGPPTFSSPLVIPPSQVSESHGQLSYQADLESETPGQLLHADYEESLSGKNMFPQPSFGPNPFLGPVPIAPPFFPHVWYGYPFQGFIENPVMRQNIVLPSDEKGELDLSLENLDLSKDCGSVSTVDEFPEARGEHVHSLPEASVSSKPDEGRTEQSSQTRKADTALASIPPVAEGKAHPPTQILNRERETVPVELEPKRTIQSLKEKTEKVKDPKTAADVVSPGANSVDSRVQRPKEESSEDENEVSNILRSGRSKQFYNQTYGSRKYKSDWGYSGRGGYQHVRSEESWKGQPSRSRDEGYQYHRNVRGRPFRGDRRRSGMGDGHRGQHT
Procedure, shortened: as §1

[9] = biological target: T5, OTUD5 (UniProt Q96G74)
T5 sequence (whole entry): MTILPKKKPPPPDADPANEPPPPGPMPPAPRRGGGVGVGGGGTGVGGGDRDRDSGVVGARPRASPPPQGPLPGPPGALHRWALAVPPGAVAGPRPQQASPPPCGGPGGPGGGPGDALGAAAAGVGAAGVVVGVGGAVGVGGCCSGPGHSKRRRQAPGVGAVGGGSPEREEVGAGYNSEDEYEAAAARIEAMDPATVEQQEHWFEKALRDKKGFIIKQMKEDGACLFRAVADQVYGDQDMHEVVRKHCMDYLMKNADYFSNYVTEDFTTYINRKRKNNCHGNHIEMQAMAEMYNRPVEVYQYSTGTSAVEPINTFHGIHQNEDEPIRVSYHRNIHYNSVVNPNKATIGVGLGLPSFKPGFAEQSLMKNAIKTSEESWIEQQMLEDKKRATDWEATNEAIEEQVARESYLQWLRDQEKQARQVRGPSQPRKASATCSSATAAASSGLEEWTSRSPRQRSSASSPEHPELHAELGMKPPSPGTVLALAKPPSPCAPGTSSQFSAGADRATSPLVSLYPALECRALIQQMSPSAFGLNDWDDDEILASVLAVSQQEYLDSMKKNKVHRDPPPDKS
Procedure, shortened: as §1

SMILES: COc1ccc(Cl)cc1NC(=O)CCl
- log2 ratio of Biotin-Ahx-Ub-VS probe labelling [1]: 0.166
- log2 ratio of Biotin-Ahx-Ub-VS probe labelling [2]: -0.592
- log2 ratio of Biotin-Ahx-Ub-VS probe labelling [3]: -1.61 (active)
- log2 ratio of Biotin-Ahx-Ub-VS probe labelling [4]: -0.594
- log2 ratio of Biotin-Ahx-Ub-VS probe labelling [5]: 0.0551
- log2 ratio of Biotin-Ahx-Ub-VS probe labelling [6]: -0.287
- log2 ratio of Biotin-Ahx-Ub-VS probe labelling [7]: -0.497
- log2 ratio of Biotin-Ahx-Ub-VS probe labelling [8]: -0.484
- log2 ratio of Biotin-Ahx-Ub-VS probe labelling [9]: -0.638
